Drawing on PubChem BioAssay, this text covers composite z-score and z-score for 13 molecules.

Molecules are shown by their SMILES. Calls of active or inactive are those of the source.

Assay [1] is described as follows: small molecules captured by biotinylated probe aFSTL3 – biochemical, small-molecule microarray, fluorescence 635/667, stem cell growth factor project, primary screen (AID 1064).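 Also: measures binding of the biotinylated anti-FSTL3 antibody to printed compounds.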 Conditions: higher = more signal.
Assay [2] in a line: binders from COS7 lysate, DM2A8 probe, primary screen, torsin A project, cell lysate, small-molecule microarray, fluorescence 635/667 (AID 1065). As to conditions: higher = more signal, COS7 lysate expressing mutant human TOR1A.
Assay [3] is described as follows: small molecules captured by biotinylated probe aFGF2 – biochemical, small-molecule microarray, fluorescence 635/667, stem cell growth factor project, primary screen (AID 1067).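 Also: measures binding of biotinylated aFGF2 protein to printed compounds on slides; z-score merges feature fluorescence and signal-to-noise across triplicate slides.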 Conditions: higher = more signal.
A short description of assay [4]: small molecules captured by biotinylated probe aFGF10 – biochemical, small-molecule microarray, fluorescence 635/667, stem cell growth factor project, primary screen (AID 1071).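 Also: score merges 667 nm spot intensity and signal to noise from triplicate slides.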 Conditions: higher = more signal.
Assay [5] deals with Neurogenic locus notch homolog protein 2 (Homo sapiens) (UniProt Q04721). Put plainly: small molecules binding Notch2 protein – biochemical, small-molecule microarray, 635 nm fluorescence, stem cell growth factors, primary screen (AID 1073). Conditions: higher = more signal.
Neurogenic locus notch homolog protein 2 (Homo sapiens), sequence (Q04721 whole entry, looked up, canonical isoform): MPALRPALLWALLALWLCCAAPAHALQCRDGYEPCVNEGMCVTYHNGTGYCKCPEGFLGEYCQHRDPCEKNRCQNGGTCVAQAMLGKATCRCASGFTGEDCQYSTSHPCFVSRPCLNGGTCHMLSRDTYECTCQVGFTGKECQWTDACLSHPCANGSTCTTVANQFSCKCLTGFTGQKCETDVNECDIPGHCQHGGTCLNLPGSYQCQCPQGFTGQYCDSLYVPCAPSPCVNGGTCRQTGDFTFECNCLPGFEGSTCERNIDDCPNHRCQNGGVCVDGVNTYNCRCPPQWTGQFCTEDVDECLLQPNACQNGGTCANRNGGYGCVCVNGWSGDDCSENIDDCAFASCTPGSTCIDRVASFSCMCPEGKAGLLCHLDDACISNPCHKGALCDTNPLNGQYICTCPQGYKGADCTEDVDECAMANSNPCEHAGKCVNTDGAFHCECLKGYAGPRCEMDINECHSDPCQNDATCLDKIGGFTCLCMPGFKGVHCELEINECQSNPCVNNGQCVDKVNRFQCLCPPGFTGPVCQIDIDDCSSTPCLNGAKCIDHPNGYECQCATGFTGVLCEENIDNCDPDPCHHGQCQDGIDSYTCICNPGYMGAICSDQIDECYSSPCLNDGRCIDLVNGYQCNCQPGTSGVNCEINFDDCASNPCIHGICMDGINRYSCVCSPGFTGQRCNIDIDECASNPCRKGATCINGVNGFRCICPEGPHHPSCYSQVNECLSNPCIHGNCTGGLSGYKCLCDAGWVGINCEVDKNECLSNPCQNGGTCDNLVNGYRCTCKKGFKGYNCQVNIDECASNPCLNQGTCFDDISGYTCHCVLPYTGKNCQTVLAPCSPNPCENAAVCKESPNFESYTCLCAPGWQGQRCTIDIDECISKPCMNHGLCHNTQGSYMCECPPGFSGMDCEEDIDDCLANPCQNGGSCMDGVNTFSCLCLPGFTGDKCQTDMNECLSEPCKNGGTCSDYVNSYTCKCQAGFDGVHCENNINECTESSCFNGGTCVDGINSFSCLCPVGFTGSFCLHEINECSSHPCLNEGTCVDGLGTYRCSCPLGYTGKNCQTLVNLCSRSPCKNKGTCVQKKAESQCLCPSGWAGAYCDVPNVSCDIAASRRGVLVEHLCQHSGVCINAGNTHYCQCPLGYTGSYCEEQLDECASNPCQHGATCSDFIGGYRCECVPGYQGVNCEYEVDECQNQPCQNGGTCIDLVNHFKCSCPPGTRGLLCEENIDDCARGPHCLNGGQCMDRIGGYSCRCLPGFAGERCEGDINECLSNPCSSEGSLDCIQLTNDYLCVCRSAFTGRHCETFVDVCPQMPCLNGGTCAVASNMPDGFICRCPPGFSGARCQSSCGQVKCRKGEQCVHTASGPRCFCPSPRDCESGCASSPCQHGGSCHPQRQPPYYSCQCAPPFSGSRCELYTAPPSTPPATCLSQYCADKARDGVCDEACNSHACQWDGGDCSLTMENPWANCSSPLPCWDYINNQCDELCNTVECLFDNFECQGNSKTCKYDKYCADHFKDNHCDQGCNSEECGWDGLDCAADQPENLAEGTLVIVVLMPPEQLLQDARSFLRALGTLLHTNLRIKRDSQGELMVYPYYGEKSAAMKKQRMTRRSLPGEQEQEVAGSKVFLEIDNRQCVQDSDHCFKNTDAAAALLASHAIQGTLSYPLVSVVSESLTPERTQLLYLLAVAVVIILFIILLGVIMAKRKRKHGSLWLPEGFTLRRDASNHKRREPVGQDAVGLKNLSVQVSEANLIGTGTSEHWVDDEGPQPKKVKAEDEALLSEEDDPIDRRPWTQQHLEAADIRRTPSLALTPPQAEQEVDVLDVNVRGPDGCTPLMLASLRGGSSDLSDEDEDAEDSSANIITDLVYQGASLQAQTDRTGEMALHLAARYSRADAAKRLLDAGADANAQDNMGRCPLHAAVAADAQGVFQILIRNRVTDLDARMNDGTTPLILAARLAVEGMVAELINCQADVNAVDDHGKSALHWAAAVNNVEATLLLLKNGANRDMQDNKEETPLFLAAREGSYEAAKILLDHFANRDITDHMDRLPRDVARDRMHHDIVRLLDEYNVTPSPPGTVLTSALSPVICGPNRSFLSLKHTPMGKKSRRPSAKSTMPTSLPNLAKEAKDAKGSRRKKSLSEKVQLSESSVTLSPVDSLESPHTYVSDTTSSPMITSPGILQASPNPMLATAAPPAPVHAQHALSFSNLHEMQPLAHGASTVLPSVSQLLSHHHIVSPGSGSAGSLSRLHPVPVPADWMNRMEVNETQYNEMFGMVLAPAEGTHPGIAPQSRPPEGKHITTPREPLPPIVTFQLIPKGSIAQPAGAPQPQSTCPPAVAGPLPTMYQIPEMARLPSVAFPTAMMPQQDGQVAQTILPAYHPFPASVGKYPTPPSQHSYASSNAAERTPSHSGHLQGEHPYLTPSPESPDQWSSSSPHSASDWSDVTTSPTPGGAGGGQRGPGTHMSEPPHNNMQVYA
The target in assay [6] is Pro-neuregulin-1, membrane-bound isoform (Homo sapiens) (UniProt Q02297). Put plainly: small molecules binding neuregulin-1 protein – biochemical, small-molecule microarray, fluorescence 635/667, psychiatric disease protein project, primary screen (AID 1075).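 Also: score combines 667 nm spot fluorescence with signal to noise.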 Conditions: NRG1 binding, 635 nm fluorescence, higher = more signal.
Pro-neuregulin-1, membrane-bound isoform (Homo sapiens), sequence (Q02297 whole entry, looked up, the tested form may be a part, canonical isoform): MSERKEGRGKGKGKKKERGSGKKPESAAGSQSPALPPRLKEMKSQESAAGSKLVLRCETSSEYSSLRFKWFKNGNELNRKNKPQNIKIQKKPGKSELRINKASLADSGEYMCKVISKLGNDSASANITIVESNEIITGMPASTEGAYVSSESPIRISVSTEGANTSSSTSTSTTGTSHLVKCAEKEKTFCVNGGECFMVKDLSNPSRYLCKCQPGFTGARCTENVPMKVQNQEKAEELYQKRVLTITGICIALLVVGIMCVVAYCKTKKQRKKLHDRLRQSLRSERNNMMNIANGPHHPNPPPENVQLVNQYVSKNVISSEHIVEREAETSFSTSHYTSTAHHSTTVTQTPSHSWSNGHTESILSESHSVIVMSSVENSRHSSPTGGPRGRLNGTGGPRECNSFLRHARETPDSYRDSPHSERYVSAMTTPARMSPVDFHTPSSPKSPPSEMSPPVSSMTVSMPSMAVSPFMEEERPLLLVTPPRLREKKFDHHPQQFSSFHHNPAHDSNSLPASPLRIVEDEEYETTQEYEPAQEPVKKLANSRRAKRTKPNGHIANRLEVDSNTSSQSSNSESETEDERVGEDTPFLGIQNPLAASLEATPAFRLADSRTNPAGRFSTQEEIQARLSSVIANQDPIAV
Assay [7] deals with Neuregulin-1 EGF-like domain. Put plainly: small molecules binding NRG1 EGF domain – biochemical, small-molecule microarray, 635 nm fluorescence, primary screen (AID 1081).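 Also: binding of the protein to compounds printed on small-molecule microarray slides.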 Conditions: higher = more signal.
The nature of assay [8]: FRG1 expression reporter modulators in myotubes – cell-based, C2C12 myotubes, firefly/Renilla luciferase, luminescence, FRG1 inhibition for FSHD, primary screen (AID 1084). As to conditions: FRG1 promoter luciferase, higher = more signal, called active from +8 up or from −8 down.
The nature of assay [9]: small molecules captured by biotinylated probe aFST – biochemical, small-molecule microarray, fluorescence 635/667, stem cell growth factor project, primary screen (AID 1086).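 Also: score merges 667 nm fluorescence with signal-to-noise of each printed compound spot.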 As to conditions: higher = more signal.
The nature of assay [10]: binders of probe aHhip on microarray, primary screen, stem cell growth factor project, biochemical, small-molecule microarray, fluorescence 635/667 (AID 1087).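 Also: score merges spot fluorescence at 667nm with spot signal to noise ratio.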 Conditions: higher = more signal.

`CCOC(=O)[C@H](Cc1ccccc1)NC(=O)CCC1CC(OC(=O)NCc2cccc3ccccc23)CC2(CCCC(COC(=O)NCc3ccccc3)O2)O1` (stereo not given in full): the composite z-score in assay [1] is -0.356; in [2], 0.0841; in assay [3] it was -0.21; in assay [4] it was 0.159; in assay [5], 0.118; in assay [6], 0.477. Besides, the composite z-score in assay [7] is 0.686; in assay [9], 0.0918; in assay [10], -0.303. Besides, the z-score in [8] was 0.573 (inactive).
Regarding `CO[C@@H]1COC(=O)[C@H](CCSC)NC(=O)CC=C[C@@H](C)COC(=O)CCC[C@H]1C`, the composite z-score in assay [1] was -0.994; in assay [2], 2.94; in assay [3] it was -0.167; in assay [4], 0.114; in assay [5], -0.559; in [6], -1.28. In addition, the composite z-score was 1.15 in [7], 1.41 in [9] and -0.161 in assay [10]. In assay [8], the z-score was 0.0651 (inactive).
As for `CCC=CCCC(OC(=O)c1ccc(Br)cc1)C1=CCCCC1=O` (stereo not given), the composite z-score in assay [1] is 0.122; in assay [2] it was 0.333; in assay [3], 0.543; in assay [4], -0.0363; in assay [5], -0.164; in assay [6] it was 0.714. The results for the composite z-score in [7], in assay [9] and in assay [10] were 0.878, 0.336 and 0.0826, respectively. Besides, in assay [8], the z-score was 0.796 (inactive).
In the case of `O=C1C=C[C@@H](O)[C@@H]2[C@@H]3C(=O)N(C[C@@H]4CCCO4)C(=O)[C@@H]3CC[C@@H]12`, the composite z-score in assay [1] is -0.518; in assay [2], 0.0078; in [3], -0.103; in assay [4] it was 0.458; in [5], 0.141; in [6], -0.0326. Moreover, the values for the composite z-score in assay [7], in assay [9] and in assay [10] were 0.691, 0.041 and -0.136, respectively. Further, in assay [8], the z-score was -0.241 (inactive).
`C[C@@H](ON=C1[C@H]2CCn3c(=O)n(-c4ccccc4)c(=O)n3[C@H]2[C@H](O)[C@@H]2O[C@H]12)c1cn([C@@H]2COC[C@H]2O)nn1`: the composite z-score is -0.648 in assay [1]; 0.653 in assay [2]; -0.0529 in assay [3]; 0.35 in assay [4]; 0.213 in [5]; 0.406 in assay [6]. For the same molecule, the composite z-score in [7] was found to be 0.261; in assay [9] it was 0.236; in assay [10], 0.0274. Further, in assay [8], the z-score was 1.15 (inactive).
In the case of `CCOC(=O)NN=C1C[C@@H](O)[C@@H](O)[C@@H]2[C@@H]3C(=O)N(c4ccc(F)cc4F)C(=O)[C@@H]3CC[C@@H]12`, the composite z-score was -0.333 in [1]; 0.415 in [2]; -0.0659 in assay [3]; 0.281 in [4]; 0.493 in assay [5]; 0.594 in assay [6]. Besides, the composite z-score is -0.0454 in assay [7], 0.627 in assay [9] and 0.0139 in assay [10]. In addition, the z-score in assay [8] was -0.248 (inactive).
For `CC(CCN1CCCc2nc(C)c(C)cc21)=NO[C@@H](C)c1cc(-c2c(C)cc(C)cc2C)no1`, the composite z-score was -0.34 in [1]; -0.685 in assay [2]; -0.0069 in assay [3]; 0.338 in [4]; 0.121 in assay [5]; 0.732 in assay [6]. Moreover, the composite z-score in [7] is 0.8; in [9] it was 0.0731; in [10], -0.166. In addition, in assay [8], the z-score was -0.682 (inactive).
As for `C[C@@H](c1ccccc1)N1C(=O)[C@H]2[C@H]3[C@H](O)[C@H](O)CC(=NO[C@@H]4O[C@H](CO)[C@@H](O)[C@H](O)[C@H]4O)[C@@H]3CC[C@H]2C1=O`, the composite z-score was -0.395 in assay [1]; 0.764 in [2]; -0.0428 in [3]; 0.306 in [4]; 0.641 in assay [5]; -0.319 in assay [6]. Further, the values for the composite z-score in assay [7], in [9] and in assay [10] were 0.752, 0.205 and -0.0618, respectively. In addition, in [8], the z-score was 0.19 (inactive).
In the case of `CC(C)(C)N1C(=O)[C@H]2[C@H]3[C@H](O)C=CC(=O)[C@@H]3CC[C@H]2C1=O`, the composite z-score in [1] was -0.623; in [2], 0.0741; in assay [3], -0.132; in [4] it was 0.412; in assay [5], 0.437; in assay [6] it was -0.261. For the same molecule, the composite z-score in [7] came out at 0.368; in assay [9] it was 0.229; in assay [10], 0.0251. Further, the z-score in assay [8] was -0.757 (inactive).
With `C[C@@H]1CC[C@H]2C(=O)O[C@@H](COc3ccc(C(C)(C)C)cc3)CN2[C@@H]1c1ccc(Br)cc1`, the composite z-score in assay [1] is -0.368; in assay [2] it was -0.257; in assay [3] it was -0.162; in [4], -0.249; in [5] it was -0.538; in assay [6], -0.0758. The figures for the composite z-score in assay [7], in assay [9] and in assay [10] were -0.976, -0.217 and -0.134, respectively. Further, in assay [8], the z-score was 1.03 (inactive).
As to `CC=CC1=C(CO)C(=O)[C@@H]2O[C@@H]2C1=O`, the composite z-score in assay [1] was -0.538; in [2] it was -0.45; in [3], -0.093; in assay [4], 0.0736; in [5], -0.126; in assay [6] it was -0.719. Further, the composite z-score in assay [7] is 0.687; in [9] it was -0.212; in assay [10], -0.0994. In addition, the z-score in assay [8] was -0.078 (inactive).
Consider `CC(C)(C)N1C(=O)[C@H]2[C@H]3[C@H](O)[C@H](O)CC(=NOCc4ccccc4)[C@H]3CC[C@H]2C1=O`, for which the composite z-score in [1] is 1.55; in assay [2], 0.636; in assay [3], -0.0006; in assay [4], -0.0753; in [5], -0.224; in assay [6], -0.102. Further, the composite z-score in [7] is -0.559; in assay [9] it was 0.687; in [10], -0.119. The z-score in assay [8] was 0.431 (inactive).
`CCCNC(=O)OC[C@H]1O[C@H](CCON=Cc2ccc(C(=O)N3[C@H](c4ccc(C)cc4)[C@@H](C)CC[C@H]3C(=O)OC)cc2)C=C[C@@H]1Oc1ccc(OC)cc1`: the composite z-score in assay [1] was -0.52; in assay [2], 0.304; in assay [3], -0.173; in assay [4] it was 0.335; in [5], 0.458; in assay [6], 0.448. Moreover, the composite z-score in assay [7] was 0.51; in assay [9] it was 0.598; in assay [10] it was -0.102. In addition, the z-score in [8] is 0.868 (inactive).
